According to the supplement of paper PMC10849652:
Of roughly 7,900 targets only a part is listed; those with a hit were picked by preference. About 0.6% of all pairs of compound and target were hits.

Experiments:
Experiment in all cases: log2 fold change, soluble protein after heating vs DMSO (PISA); higher = thermal stabilisation; K562 cells, 10 uM, 30 min; active = over 0.2 and 3.5 SD of the protein, either way, in both replicates (recomputed)
[1] = compound: CC1=C(C=C(C=C1)NC(=O)C2=CC(=CC=C2)C(C)(C)C#N)NC3=CC4=C(C=C3)N=CN(C4=O)C
Outline: (§1)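 Values are thermal stability changes relative to control samples and are taken from duplicates. They are stated as log2 fold changes. Before quantification by TMTpro 16plex LC-MS/MS with equalised channel sums, K562 cells at 2×10^6 cells/mL were treated with 10 μM compound for 30 min, heated in aliquots for 3 min across 48°C-58°C, pooled, extracted in PBS with 0.5% NP-40 at 4°C, and centrifuged at 21,000xg for 90 min to give the soluble supernatant.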

[2] = compound: CC1=C(C=C(C=C1)NC(=O)C2=CC(=CC=C2)N(C)C)NC(=O)C3=CC=C(C=C3)O
Outline: as §1

[3] = compound: CC1=CC=C(C=C1)SC2=C3C=C(SC3=CN=C2)C(=O)N
Outline: as §1

[4] = compound: CC1=NC(=CC=C1)C2=C(N=C(N2)C(C)(C)C)C3=CC4=NC=CN=C4C=C3
Outline: as §1

Nexturastat A = compound: CCCCN(Cc1ccc(C(=O)NO)cc1)C(=O)Nc1ccccc1 [Nexturastat A]
Outline: as §1

vemurafenib = compound: CCCS(=O)(=O)Nc1ccc(F)c(C(=O)c2c[nH]c3ncc(-c4ccc(Cl)cc4)cc23)c1F [vemurafenib]
Outline: as §1

[5] = compound: CCCS(=O)(=O)Nc1ccc(F)c(C(=O)c2c[nH]c3ncc(Cl)cc23)c1F
Outline: as §1

[6] = compound: CCCc1cc(C)[nH]c(=O)c1CNC(=O)c1cc(-c2ccnc(N3CCN(C)CC3)c2)cc2c1cnn2C(C)C
Outline: as §1

givinostat = compound: CCN(CC)Cc1ccc2cc(COC(=O)Nc3ccc(C(=O)NO)cc3)ccc2c1 [givinostat]
Outline: as §1

barasertib = compound: CCN(CCCOc1ccc2c(Nc3cc(CC(=O)Nc4cccc(F)c4)[nH]n3)ncnc2c1)CCOP(=O)(O)O [barasertib]
Outline: as §1

[7] = compound: CC[C@@H]1C(=O)N(C)c2cnc(Nc3ccc(C(=O)NC4CCN(C)CC4)cc3OC)nc2N1C1CCCC1
Outline: as §1

volasertib = compound: CC[C@@H]1C(=O)N(C)c2cnc(Nc3ccc(C(=O)N[C@H]4CC[C@H](N5CCN(CC6CC6)CC5)CC4)cc3OC)nc2N1C(C)C [volasertib]
Outline: as §1

[8] = compound: CC[C@H](C)N1C=C(C2=C(C=C(C=C21)C3=CN=C(C=C3)N4CCNCC4)C(=O)NCC5=C(C=C(NC5=O)C)C)C
Outline: as §1

epoxomicin = compound: CC[C@H](C)[C@@H](C(=O)N[C@@H]([C@@H](C)O)C(=O)N[C@@H](CC(C)C)C(=O)[C@]1(CO1)C)NC(=O)[C@H]([C@@H](C)CC)N(C)C(=O)C [epoxomicin]
Outline: as §1

[9] = compound: CCn1c(C(=O)N(C2CC2)C2CC2)cc2c3c(ncn3C)c(Nc3cc(C)n(C)n3)nc21
Outline: as §1

[10] = compound: CN(C)CC(=O)Nc1ccc2[nH]c(=O)c3ccccc3c2c1
Outline: as §1

rosiglitazone = compound: CN(CCOC1=CC=C(C=C1)C[C@H]2C(=O)NC(=O)S2)C3=CC=CC=N3 (racemic) [rosiglitazone]
Outline: as §1

[11] = compound: CN1C2=C(C3=C1C(=O)N(N=C3)CC4=CC(=CC=C4)N)SC(=C2)S(=O)C
Outline: as §1

[12] = compound: CCn1cc(-c2ccnc3[nH]c(-c4cccc(CN(C)C)c4)cc23)c(-c2ccc(NC(=O)N(C)C)cc2)n1
Outline: as §1

[13] = compound: CN1CCC(CNc2ccc3ncc(-c4cccc(OC(F)(F)F)c4)n3n2)CC1
Outline: as §1

Measured: log2 fold change

DNAJC24 (UniProt Q6P3W2)
Chain of UniProt Q6P3W2 (Q6P3W2 whole entry, looked up): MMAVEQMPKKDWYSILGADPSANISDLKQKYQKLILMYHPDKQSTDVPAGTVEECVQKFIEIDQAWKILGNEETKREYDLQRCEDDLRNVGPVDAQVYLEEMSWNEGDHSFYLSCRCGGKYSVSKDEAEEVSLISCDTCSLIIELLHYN
inactive: [1] -0.024 | [2] 0.368 | [3] 0.104 | [4] 0.008 | Nexturastat A -0.208 | vemurafenib 0.008 | [5] -0.034 | [6] 0.027 | givinostat 0.07 | barasertib 0.008 | [7] -0.318 | volasertib -0.244 | [8] 0.029 | epoxomicin 0.034 | [9] 0.049 | [10] -0.027 | rosiglitazone -0.01 | [11] -0.284

DHRS1 (UniProt Q96LJ7)
inactive: [1] 0.357 | [2] -0.143 | [3] -0.166 | [4] -0.202 | Nexturastat A 0.096 | vemurafenib 0.29 | [5] -0.079 | [6] 0.088 | givinostat 0.068 | barasertib -0.05 | [7] 0.164 | volasertib 0.302 | [8] 0.039 | epoxomicin -0.062 | [9] 0.034 | [12] -0.098 | [10] -0.048 | rosiglitazone -0.022 | [11] -0.051 | [13] 0.065

FAM50A (UniProt Q14320)
active: volasertib -0.258
inactive: [1] 0.041 | [2] -0.059 | [3] 0.019 | [4] 0.057 | Nexturastat A -0.069 | vemurafenib 0.049 | [5] 0.035 | [6] 0.014 | givinostat 0.102 | barasertib 0.026 | [7] -0.158 | [8] 0.06 | epoxomicin 0.058 | [9] -0.022 | [12] 0.053 | [10] 0.029 | rosiglitazone 0.001 | [11] -0.07 | [13] -0.052

DDX11 (UniProt Q96FC9)
Chain of UniProt Q96FC9 (Q96FC9 whole entry, looked up): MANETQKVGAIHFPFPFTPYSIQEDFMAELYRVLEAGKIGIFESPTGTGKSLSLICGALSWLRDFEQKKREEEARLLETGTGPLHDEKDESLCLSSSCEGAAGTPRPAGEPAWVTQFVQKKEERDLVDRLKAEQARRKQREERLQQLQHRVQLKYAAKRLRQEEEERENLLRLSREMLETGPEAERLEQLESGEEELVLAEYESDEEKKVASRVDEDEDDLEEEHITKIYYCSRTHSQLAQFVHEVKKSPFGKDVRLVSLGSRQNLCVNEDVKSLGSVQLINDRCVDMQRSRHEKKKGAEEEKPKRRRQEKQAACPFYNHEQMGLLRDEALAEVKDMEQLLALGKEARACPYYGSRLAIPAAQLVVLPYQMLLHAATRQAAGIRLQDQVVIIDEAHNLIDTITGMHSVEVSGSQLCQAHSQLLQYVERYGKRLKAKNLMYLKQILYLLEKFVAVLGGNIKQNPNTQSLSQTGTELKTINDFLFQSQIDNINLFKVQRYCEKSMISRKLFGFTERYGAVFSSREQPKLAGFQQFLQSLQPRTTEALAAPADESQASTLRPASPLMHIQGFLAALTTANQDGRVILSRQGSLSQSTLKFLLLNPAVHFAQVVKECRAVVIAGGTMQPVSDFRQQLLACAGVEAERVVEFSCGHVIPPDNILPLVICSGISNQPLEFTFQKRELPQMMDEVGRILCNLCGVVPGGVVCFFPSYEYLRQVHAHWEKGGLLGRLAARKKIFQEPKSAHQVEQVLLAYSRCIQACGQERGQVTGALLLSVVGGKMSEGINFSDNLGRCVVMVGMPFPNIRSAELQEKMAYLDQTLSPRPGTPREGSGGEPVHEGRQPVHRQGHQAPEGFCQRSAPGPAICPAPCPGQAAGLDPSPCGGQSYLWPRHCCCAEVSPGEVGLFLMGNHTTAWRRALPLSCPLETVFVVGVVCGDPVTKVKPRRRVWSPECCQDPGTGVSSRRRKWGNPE
inactive: [1] -0.04 | [2] 0.052 | [3] -0.035 | [4] 0.043 | Nexturastat A -0.011 | vemurafenib -0.072 | [5] 0 | [6] -0.006 | givinostat -0.029 | barasertib 0.125 | volasertib -0.084 | [8] 0.128 | epoxomicin 0.099 | [9] -0.018 | [10] 0.098 | rosiglitazone 0.052 | [11] -0.04

DHCR7 (UniProt Q9UBM7)
active: givinostat 0.808 | volasertib 1.68 | [12] 0.522
inactive: [1] -0.037 | [2] -0.028 | [3] -0.055 | [4] 0.023 | Nexturastat A 0.104 | vemurafenib 0.011 | [5] 0.039 | [6] 0.139 | barasertib 0.204 | [7] 0.409 | [8] 0.054 | epoxomicin 0.154 | [9] -0.044 | [10] 0.085 | rosiglitazone 0.032 | [11] -0.055 | [13] 0.203

DAXX (UniProt Q9UER7)
Chain of UniProt Q9UER7 (Q9UER7 whole entry, looked up): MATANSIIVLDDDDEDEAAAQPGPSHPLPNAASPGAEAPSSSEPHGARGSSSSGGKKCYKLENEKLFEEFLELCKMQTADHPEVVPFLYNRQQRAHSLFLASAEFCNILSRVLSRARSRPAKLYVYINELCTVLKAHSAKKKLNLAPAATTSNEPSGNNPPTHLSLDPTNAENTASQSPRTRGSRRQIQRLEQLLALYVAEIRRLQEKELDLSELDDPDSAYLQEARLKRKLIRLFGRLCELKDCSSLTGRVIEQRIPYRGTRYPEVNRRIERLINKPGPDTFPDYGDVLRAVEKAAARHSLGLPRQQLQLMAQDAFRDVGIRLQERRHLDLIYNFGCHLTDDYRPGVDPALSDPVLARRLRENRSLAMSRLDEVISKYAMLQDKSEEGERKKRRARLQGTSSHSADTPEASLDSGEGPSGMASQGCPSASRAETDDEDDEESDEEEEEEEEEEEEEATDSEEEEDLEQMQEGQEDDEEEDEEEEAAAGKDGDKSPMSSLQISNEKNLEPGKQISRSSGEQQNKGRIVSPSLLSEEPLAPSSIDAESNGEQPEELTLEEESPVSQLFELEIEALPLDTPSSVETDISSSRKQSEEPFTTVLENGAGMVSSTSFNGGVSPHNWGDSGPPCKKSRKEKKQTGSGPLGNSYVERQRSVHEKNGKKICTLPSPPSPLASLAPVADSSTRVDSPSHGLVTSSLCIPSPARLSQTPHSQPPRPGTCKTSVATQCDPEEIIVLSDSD
inactive: [1] 0.019 | [2] -0.02 | [3] 0.031 | [4] -0.165 | vemurafenib -0.058 | [5] 0.031 | givinostat 0.352 | barasertib -0.025 | [7] 0.018 | volasertib -0.006 | [8] 0.204 | [9] -0.111 | [12] -0.102 | [10] -0.077 | rosiglitazone 0.047 | [11] -0.093 | [13] 0.027

DCP2 (UniProt Q8IU60)
inactive: [1] -0.134 | [2] -0.006 | [3] 0.016 | [4] -0.089 | Nexturastat A 0.174 | vemurafenib 0.064 | [5] 0.055 | volasertib -0.153 | epoxomicin -0.04 | [10] -0.069 | [11] 0.319

EEF1B2 (UniProt P24534)
Chain of UniProt P24534 (P24534 whole entry, looked up): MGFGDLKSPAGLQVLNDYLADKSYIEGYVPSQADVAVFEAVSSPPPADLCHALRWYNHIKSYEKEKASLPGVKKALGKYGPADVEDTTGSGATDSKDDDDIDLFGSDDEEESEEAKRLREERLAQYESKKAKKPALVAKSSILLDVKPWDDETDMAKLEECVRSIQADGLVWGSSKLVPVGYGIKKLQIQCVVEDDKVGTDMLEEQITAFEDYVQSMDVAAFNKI
inactive: [1] 0.024 | [2] -0.025 | [3] -0.007 | [4] 0.031 | Nexturastat A 0.031 | vemurafenib 0.024 | [5] 0.02 | [6] -0.009 | givinostat 0.023 | barasertib 0.055 | [7] -0.171 | [8] 0.056 | epoxomicin -0.034 | [9] -0.015 | [12] 0.007 | [10] 0.016 | rosiglitazone 0.008 | [11] 0.03 | [13] -0.065
active: volasertib -0.343

ELMO1 (UniProt Q92556)
inactive: [1] -0.075 | [2] -0.005 | [4] -0.074 | Nexturastat A -0.101 | vemurafenib -0.172 | [6] 0.218 | givinostat -0.043 | barasertib -0.105 | [8] -0.089 | epoxomicin -0.109 | [9] 0.046 | [10] 0.031 | rosiglitazone 0.076 | [11] -0.078

FAM118A (UniProt Q9NWS6)
Chain of UniProt Q9NWS6 (Q9NWS6 whole entry, looked up): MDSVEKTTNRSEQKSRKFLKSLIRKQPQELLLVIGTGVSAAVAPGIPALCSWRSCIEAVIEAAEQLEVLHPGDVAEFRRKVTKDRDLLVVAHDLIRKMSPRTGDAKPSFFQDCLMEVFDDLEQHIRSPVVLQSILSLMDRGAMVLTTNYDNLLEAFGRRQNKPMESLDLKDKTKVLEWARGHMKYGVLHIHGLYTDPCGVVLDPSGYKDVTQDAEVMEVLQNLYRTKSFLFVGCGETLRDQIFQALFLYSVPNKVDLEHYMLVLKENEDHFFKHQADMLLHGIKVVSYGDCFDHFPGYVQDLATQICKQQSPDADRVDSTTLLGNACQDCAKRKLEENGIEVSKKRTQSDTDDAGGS
inactive: [1] 0.057 | [2] 0.086 | [3] 0.101 | [4] -0.163 | Nexturastat A -0.031 | vemurafenib 0.182 | [5] 0.114 | [6] -0.016 | barasertib 0.112 | volasertib -0.54 | [8] 0.136 | epoxomicin 0.118 | [12] -0.075 | [10] 0.222 | rosiglitazone -0.02 | [11] -0.007 | [13] -0.142
active: [7] -0.812

DNM2 (UniProt P50570)
Chain of UniProt P50570 (P50570 whole entry, looked up): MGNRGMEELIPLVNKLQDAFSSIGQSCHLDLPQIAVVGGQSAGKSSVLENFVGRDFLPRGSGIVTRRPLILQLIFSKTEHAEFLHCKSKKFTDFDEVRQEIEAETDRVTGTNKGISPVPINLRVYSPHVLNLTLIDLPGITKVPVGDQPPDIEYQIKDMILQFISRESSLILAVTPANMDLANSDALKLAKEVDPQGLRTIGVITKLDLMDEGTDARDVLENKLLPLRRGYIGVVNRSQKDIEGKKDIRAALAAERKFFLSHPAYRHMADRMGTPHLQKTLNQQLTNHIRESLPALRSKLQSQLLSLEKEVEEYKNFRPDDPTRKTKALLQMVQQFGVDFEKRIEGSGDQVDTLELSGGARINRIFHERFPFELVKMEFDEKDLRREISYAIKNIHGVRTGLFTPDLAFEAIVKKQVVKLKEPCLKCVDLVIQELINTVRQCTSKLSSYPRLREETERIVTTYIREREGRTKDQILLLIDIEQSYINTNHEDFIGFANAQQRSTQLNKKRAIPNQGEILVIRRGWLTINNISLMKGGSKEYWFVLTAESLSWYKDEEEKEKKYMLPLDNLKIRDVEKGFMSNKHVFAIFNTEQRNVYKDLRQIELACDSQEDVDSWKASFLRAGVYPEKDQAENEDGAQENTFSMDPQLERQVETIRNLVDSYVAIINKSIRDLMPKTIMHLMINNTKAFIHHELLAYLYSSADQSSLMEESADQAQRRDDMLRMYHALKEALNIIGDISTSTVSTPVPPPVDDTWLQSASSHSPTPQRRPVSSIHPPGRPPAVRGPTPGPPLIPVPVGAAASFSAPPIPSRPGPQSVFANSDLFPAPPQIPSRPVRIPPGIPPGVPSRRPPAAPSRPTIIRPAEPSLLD
inactive: [1] -0.016 | [2] -0.043 | [3] 0.009 | [4] 0.024 | Nexturastat A -0.057 | vemurafenib 0.016 | [5] 0.033 | [6] -0.007 | givinostat 0.036 | barasertib 0.054 | [7] -0.013 | volasertib -0.015 | [8] 0.043 | epoxomicin 0.029 | [9] -0.002 | [12] -0.091 | [10] 0.037 | rosiglitazone 0.05 | [11] -0.044
active: [13] -0.349

DHX16 (UniProt O60231)
inactive: [1] -0.014 | [2] -0.018 | [3] 0.024 | [4] 0.036 | Nexturastat A -0.002 | vemurafenib 0.017 | [5] 0.059 | [6] -0.011 | givinostat 0.017 | barasertib 0.032 | [7] -0.032 | volasertib -0.158 | [8] 0.032 | epoxomicin 0.051 | [9] -0.05 | [12] -0.054 | [10] -0.025 | rosiglitazone 0.031 | [11] -0.033 | [13] -0.012

DENND10 (UniProt Q8TCE6)
inactive: [1] 0.022 | [2] 0.036 | [3] 0.029 | Nexturastat A -0.119 | vemurafenib -0.023 | [5] 0.01 | [6] -0.023 | givinostat 0.131 | barasertib 0.036 | [7] -0.041 | volasertib -0.241 | [8] 0.121 | epoxomicin -0.041 | [9] -0.048 | [10] 0.076 | rosiglitazone 0.007 | [11] -0.031

DIAPH1 (UniProt O60610)
inactive: [1] 0.018 | [2] -0.05 | [3] 0.025 | [4] -0.049 | Nexturastat A 0.19 | vemurafenib 0.041 | [5] 0.062 | [6] 0.08 | givinostat 0.051 | barasertib 0.077 | [7] 0.012 | volasertib -0.211 | [8] 0.09 | epoxomicin -0.004 | [9] -0.061 | [12] 0.055 | [10] 0.053 | rosiglitazone 0.047 | [11] 0.168 | [13] -0.012

EIF4E2 (UniProt O60573)
active: volasertib -0.381
inactive: [1] -0.089 | [2] -0.006 | [3] 0.061 | [4] 0.089 | Nexturastat A 0.097 | vemurafenib 0.126 | [5] 0.069 | [6] 0 | givinostat 0.031 | barasertib 0.083 | [7] -0.202 | [8] 0.124 | epoxomicin 0.018 | [9] -0.053 | [10] 0.063 | rosiglitazone 0.035 | [11] -0.034

CWF19L2 (UniProt Q2TBE0)
Chain of UniProt Q2TBE0 (Q2TBE0 whole entry, looked up): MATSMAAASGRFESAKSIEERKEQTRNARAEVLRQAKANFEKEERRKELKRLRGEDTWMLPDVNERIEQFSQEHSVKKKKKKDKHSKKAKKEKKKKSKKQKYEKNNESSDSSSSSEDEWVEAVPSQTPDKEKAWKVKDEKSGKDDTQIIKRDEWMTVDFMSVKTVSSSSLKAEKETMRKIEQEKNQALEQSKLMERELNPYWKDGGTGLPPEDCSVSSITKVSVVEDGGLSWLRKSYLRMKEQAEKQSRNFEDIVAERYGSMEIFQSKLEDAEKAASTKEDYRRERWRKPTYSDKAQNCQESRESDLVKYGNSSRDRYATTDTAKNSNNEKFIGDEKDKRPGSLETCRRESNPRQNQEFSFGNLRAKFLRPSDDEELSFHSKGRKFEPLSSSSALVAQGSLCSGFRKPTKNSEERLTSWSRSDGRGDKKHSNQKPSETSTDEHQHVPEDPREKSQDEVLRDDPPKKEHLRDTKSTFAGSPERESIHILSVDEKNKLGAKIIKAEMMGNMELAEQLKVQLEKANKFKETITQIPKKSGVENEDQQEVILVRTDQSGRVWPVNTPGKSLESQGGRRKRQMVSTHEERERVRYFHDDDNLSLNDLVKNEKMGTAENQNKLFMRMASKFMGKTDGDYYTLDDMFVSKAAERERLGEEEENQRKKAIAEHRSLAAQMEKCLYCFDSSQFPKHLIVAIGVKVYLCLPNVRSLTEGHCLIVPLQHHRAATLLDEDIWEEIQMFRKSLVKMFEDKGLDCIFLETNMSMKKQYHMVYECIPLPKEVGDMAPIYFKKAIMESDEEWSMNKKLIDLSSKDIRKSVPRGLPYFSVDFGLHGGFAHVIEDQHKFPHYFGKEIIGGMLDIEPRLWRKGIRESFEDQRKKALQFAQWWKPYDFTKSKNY
inactive: [1] -0.048 | [2] 0.046 | [3] 0.166 | [4] -0.038 | [5] -0.057 | givinostat 0.035 | [7] -0.051 | volasertib -0.107 | [9] -0.131 | [12] 0.094 | [11] 0.231 | [13] 0.21

EIF2AK1 (UniProt Q9BQI3)
Chain of UniProt Q9BQI3 (Q9BQI3 whole entry, looked up): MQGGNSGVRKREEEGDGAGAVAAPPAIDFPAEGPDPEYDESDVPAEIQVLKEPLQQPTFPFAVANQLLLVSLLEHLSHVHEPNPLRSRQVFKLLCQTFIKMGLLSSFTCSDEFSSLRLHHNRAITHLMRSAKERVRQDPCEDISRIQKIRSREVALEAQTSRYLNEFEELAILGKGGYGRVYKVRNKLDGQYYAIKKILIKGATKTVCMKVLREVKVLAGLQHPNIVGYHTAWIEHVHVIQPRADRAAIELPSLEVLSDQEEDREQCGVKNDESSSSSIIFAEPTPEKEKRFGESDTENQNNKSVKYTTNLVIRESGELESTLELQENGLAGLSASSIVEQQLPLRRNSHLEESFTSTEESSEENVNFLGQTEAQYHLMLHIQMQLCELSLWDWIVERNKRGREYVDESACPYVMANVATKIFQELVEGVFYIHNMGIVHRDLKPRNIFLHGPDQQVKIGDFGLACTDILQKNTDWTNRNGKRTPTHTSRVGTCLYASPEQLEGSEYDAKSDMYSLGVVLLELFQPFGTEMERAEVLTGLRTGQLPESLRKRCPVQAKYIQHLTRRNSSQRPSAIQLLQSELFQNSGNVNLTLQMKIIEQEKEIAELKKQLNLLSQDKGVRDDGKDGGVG
inactive: [1] -0.027 | [2] -0.007 | [3] 0.079 | [4] -0.019 | Nexturastat A -0.087 | vemurafenib 0.005 | [5] 0.044 | [6] 0.179 | givinostat -0.051 | barasertib -0.017 | volasertib -0.142 | epoxomicin 0.13 | [9] 0.001 | [12] 0.034 | [10] -0.121 | rosiglitazone -0.025 | [11] 0.006 | [13] -0.082

ELOVL5 isoform 2 (UniProt Q9NYP7)
active: [13] -0.691
inactive: [1] 0.079 | [2] 0.02 | [3] 0.002 | Nexturastat A -0.05 | vemurafenib 0.065 | [5] 0.03 | [6] -0.241 | givinostat -0.008 | barasertib 0.035 | [7] -0.227 | volasertib -0.164 | [8] 0.026 | epoxomicin -0.034 | [9] 0.049 | [12] -0.206 | [10] 0.021 | rosiglitazone 0.122 | [11] -0.044
